# Laboratory results as given in PubChem BioAssay AID588342 (National Center for Advancing Translational Sciences (NCATS), 2011).
# In all, about 360,000 compounds went through this assay and about 25,000 (6.9%) were called active. Roughly 9% stayed inconclusive and do not appear here. Calls come from the whole dose curve; as a rule, active = well fitted inhibition curve with a large enough effect; inconclusive = small, poorly fitted or top-dose-only effect; inactive = flat fitted curve, though single readings scatter. Many of the other results were omitted from the sample, so actives are more common in it than they were.
# Target: Luciferin 4-monooxygenase (Photinus pyralis) (UniProt P08659)
# Assay: qHTS profiling assay for firefly luciferase inhibitor/activator using purifed enzyme and Km concentrations of substrates (counterscreen for miR-21 project); note: nearly all actives have a fitted effect of over 55% in size;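 for activity change, negative = inhibition: plate controls were vehicle for no effect and reference inhibitor for full effect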
# Details: purified FLuc, luminescence inhibition; series mostly up to 57.5 µM; activity change, negative = inhibition: at the top concentration
# In short: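 Purified P. pyralis luciferase, 10 nM final, with Km-level 10 uM D-luciferin and 10 uM ATP in 50 mM Tris acetate pH 7.5, 10 mM Mg acetate, 0.01% Tween-20, 0.05% BSA; 6-point qHTS titration about 60 µM downward; luminescence read.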
# Potency is the fitted concentration of half-maximal effect.
# Chain of Luciferin 4-monooxygenase (Photinus pyralis) (P08659 whole entry, looked up): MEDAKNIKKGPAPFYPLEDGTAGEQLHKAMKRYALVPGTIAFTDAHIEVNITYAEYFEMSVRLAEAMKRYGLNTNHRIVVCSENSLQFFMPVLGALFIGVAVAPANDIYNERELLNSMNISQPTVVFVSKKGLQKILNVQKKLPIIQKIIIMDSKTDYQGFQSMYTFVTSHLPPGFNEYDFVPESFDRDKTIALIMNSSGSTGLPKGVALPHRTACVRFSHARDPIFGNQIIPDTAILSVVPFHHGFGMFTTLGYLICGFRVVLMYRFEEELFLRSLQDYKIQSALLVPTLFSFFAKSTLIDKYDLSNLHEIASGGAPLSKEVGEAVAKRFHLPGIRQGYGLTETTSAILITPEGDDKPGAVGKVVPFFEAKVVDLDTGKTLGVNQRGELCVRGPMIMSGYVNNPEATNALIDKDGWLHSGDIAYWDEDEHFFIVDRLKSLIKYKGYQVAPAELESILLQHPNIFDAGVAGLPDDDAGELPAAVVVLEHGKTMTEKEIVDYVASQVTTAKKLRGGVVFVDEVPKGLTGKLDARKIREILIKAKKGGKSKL
SMILES,"activity change, negative = inhibition",Potency
O=C(COC(=O)CNC(=O)C1CCCCC1)Nc1cccc(F)c1,3.66% (inactive),–
Cc1cc(=O)[nH]c(Nc2cccc(Br)c2)n1,-3.47% (inactive),–
COc1cccc(OCCn2c(-c3ccc(Br)cc3)nc3ccccc3c2=O)c1,-7.08% (inactive),–
CC(=O)c1cccc(S(=O)(=O)N2CCC(n3nnc4cc(F)ccc43)CC2)c1,1.11% (inactive),–
Cc1ccc(-n2ncc3c(NCCCn4ccnc4)ncnc32)cc1Cl,–,12 µM (active)
CCOC(=O)c1cccc(NC(=O)C(Cc2ccccc2)NS(=O)(=O)c2cccc3nsnc23)c1 (stereo not given),6.66% (inactive),–
O=C1C2C3C=CC(C3)C2C(=O)N1c1ccc(-c2nc3ccccc3c(=O)o2)cc1 (stereo not given),–,9.53 µM (active)
CCOc1ccc(CNC(=O)c2ccc3nc(CC)c(CC)nc3c2)cc1OC,2.17% (inactive),–
CC(C)(CNC(=O)CNC(=O)C1CCCCC1)N1CCOCC1,-0.324% (inactive),–
CCOc1ccc(C(=O)CCC(=O)Nc2ccncc2)cc1,-4.1% (inactive),–
Cc1cccc2c1N(CCOc1ccccc1)C(=O)C2=O,4.77% (inactive),–
Cc1c(/C=N\NC(=O)c2cc3ccccc3o2)c2ccccc2n1C,–,9.53 µM (active)
O=C(OCC(=O)N1CCCC1=O)c1cc(S(=O)(=O)N2CCOCC2)ccc1Cl,-1.01% (inactive),–
NC(=O)c1ccc(NC(=O)COC(=O)c2ccc([N+](=O)[O-])cc2)cc1,-0.303% (inactive),–
COc1cccc(OC)c1C(=O)Nc1ccc(Cc2ccncc2)cc1,-10.8% (inactive),–
N#C/C(=C(/O)Cc1cccc2ccccc12)c1nc2ccccc2s1,0.936% (inactive),–
COc1ccc(C(=O)N2CCN(c3ncccn3)CC2)cc1S(=O)(=O)N1CCOCC1,1.48% (inactive),–
COc1ccccc1C1=Nc2cccc3cccc(c23)N1,–,16.9 µM (active)
CC[N+]1(CC)CC2=Cc3ccccc3CC2C1 (stereo not given),-0.581% (inactive),–
O=C(COC(=O)CCCN1C(=O)c2cccc3cccc(c23)C1=O)NC1CCS(=O)(=O)C1 (stereo not given),1.69% (inactive),–
Cc1ccccc1N1CCN(Cc2nc(Cc3ccccc3F)no2)CC1,-9.05% (inactive),–
Cc1cccc(NC(=O)CSc2nc3c(c(=O)[nH]2)CCCC3)c1C,1.26% (inactive),–

SMILES,"activity change, negative = inhibition",Potency
O=C(COc1ccccc1)NCc1ccc2c(c1)CCN2C(=O)c1ccc(F)cc1,-19.4% (inactive),–
O=C(Nc1ccc(NC(=O)c2ccc3c(c2)OCO3)cc1)c1cccc(Cl)c1,-0.291% (inactive),–
CCC(C)N(C)C1CCN(C(=S)Nc2ccc(OC)cc2)CC1 (stereo not given),-4.4% (inactive),–
O=C(CN1CCCCCC1)Nc1ccc(Cl)cc1F,-8.38% (inactive),–
Cc1cc(-n2nc(C)cc2C)n2ncc(-c3ccccc3)c2n1,-12.2% (inactive),–
Cc1cccc(C(=O)Nc2nnc(S(=O)(=O)N3CCCCCC3)s2)c1,–,26.9 µM (active)
COc1ccc(Nc2ncc(C(=O)Nc3cc(C)ccc3OC)c3ccccc23)cc1,7.13% (inactive),–
O=C(c1ccc2c(c1)OCO2)N1CCOCC1,-1.93% (inactive),–
COC(=O)C1[C@H]2SC(C)(C)C(C(=O)OC)N2C(=O)N1Cc1nc2ccccc2s1 (stereo not given in full),-2.91% (inactive),–
CCOC(=O)c1ccc(N2C(=O)c3n[nH]c(C)c3C2c2ccc(O)c(OC)c2)cc1 (stereo not given),6.1% (inactive),–
CCOc1ccc(-c2n[nH]c3c2C(c2ccccc2OC)N(c2ccc(Br)cc2)C3=O)cc1 (stereo not given),-5.87% (inactive),–
O=[N+]([O-])c1ccc(S(=O)(=O)Nc2cccc(-c3ccc(N4CCCC4)nn3)c2)cc1,–,12 µM (active)
Cc1ccc(-c2nc(COC(=O)c3c(C)noc3C)cs2)cc1,–,9.53 µM (active)
O=C(NCc1ccccc1CN1CCCC1)C1CCN(S(=O)(=O)c2ccc(Cl)cc2)CC1,-0.436% (inactive),–
O=C(CN1C2=NCCN2c2ccccc21)c1cccs1,5.98% (inactive),–
COc1cc(C(F)(F)F)nc2c(Br)c(C(C)(C)C)nn12,-4.91% (inactive),–
Cc1cc2c(C)nc(N/N=C/c3ccccc3)nc2o1,–,9.53 µM (active)
COC(=O)c1ccccc1NS(=O)(=O)c1ccc2c(c1)CCCN2C(C)=O,-13.4% (inactive),–
Cc1ccccc1CSCCNC(=O)C1CCN(S(=O)(=O)Cc2ccccc2)CC1,-7.53% (inactive),–
Cc1cc(C)cc(NC(=O)NC2CCCCCCC2)c1,–,10.7 µM (active)
Cc1ccc(CSc2ccc(S(=O)(=O)N3CCCCC3)cn2)cc1,4.03% (inactive),–
COc1ccccc1NC(=O)C1=C(C)NC(=O)NC1c1ccc(C)s1 (stereo not given),-1.32% (inactive),–

SMILES,"activity change, negative = inhibition",Potency
CCC1=NN2C(=N)/C(=C/c3cc(C)n(-c4ccccc4)c3C)C(=O)N=C2S1,–,26.9 µM (active)
CN1CCN(CC(=O)Nc2sc3c(c2C#N)CCC(C(C)(C)C)C3)CC1 (stereo not given),2.26% (inactive),–
COc1ccc(OCCn2cc(C(=O)C3CCCCC3)c3ccccc32)cc1,2.81% (inactive),–
O=C(CNCCC1=CCCCC1)Nc1ccccc1N1CCCCCC1,-1.89% (inactive),–
COc1ccc(-c2nn3c(-c4ccc(OC)cc4)nnc3c3ccccc23)cc1,1.34% (inactive),–
Cc1c(C(N)=O)sc2ncn(CCOc3ccccc3)c(=O)c12,-2.28% (inactive),–
Fc1ccccc1/C=C1\CCCC2=C1Nc1ncnn1C2c1ccccc1F (stereo not given),2.39% (inactive),–
CC1=C(C(=O)Nc2ccccc2)C(c2ccc(C)cc2)n2nc(SCc3ccccc3C)nc2N1 (stereo not given),-0.97% (inactive),–
Cc1cc(C)cc(NC(=O)Cn2c(=O)c3ccccc3n3nncc23)c1,2.23% (inactive),–
Cc1cccc(C)c1OCCN1CCOCC1,2.23% (inactive),–
CCn1c(SCc2ccccc2)nc2c(c1=O)SCC2,-2.37% (inactive),–
COc1ccc(S(=O)(=O)Nc2cc(C)on2)cc1NC(C)=O,0.909% (inactive),–
O=C(Nc1ccccn1)C1CCN(S(=O)(=O)c2ccc3c(c2)OCCO3)CC1,–,19 µM (active)
CN1CCN(CCNC(=O)Nc2ccccc2[N+](=O)[O-])CC1,-1.04% (inactive),–
COCCCNC(=O)c1ccc2c(c1)ncn2-c1ccccc1OC,-6.89% (inactive),–
COc1cccc(C(=O)c2cc3ccc(O)cc3oc2=O)c1,–,12 µM (active)
Cc1cc(C(=O)OCC(=O)Nc2nnc(C(C)C)s2)c2ccccc2n1,3.05% (inactive),–
CCN(CC)c1nn2c(=O)c(C(=O)NCCc3ccccc3)cnc2s1,3.21% (inactive),–
Cc1ccn(-c2cccc(-n3ccc(C)n3)n2)n1,–,3.38 µM (active)
COc1ccc2c(c1)c(=O)c(S(=O)(=O)c1ccc(F)cc1)cn2CC(=O)Nc1ccc(C)cc1C,-2.97% (inactive),–
O=C(c1cc(COc2ccc(F)cc2F)on1)N1CCOCC1,–,16.9 µM (active)
